Compound activity deposited in PubChem by National Center for Advancing Translational Sciences (NCATS).
The list is not random: actives were taken first. Their share in the collection is about 0.43%.
GAA glycogen mod: qHTS Assay for Inhibitors and Activators of Human alpha-Glucosidase Cleavage of Glycogen | Lysosomal alpha-glucosidase (Homo sapiens), P10253 | recombinant GAA, glycogen substrate, Amplex Red glucose oxidase fluorescence | Potency, µM (titrated, usually from 76.4 µM), for inactives: at the highest dose activity change, negative = inhibition, most hits filed as inhibitors | hit rate 0.38% among 300,000;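 further: potency means the concentration at half of the fitted maximal effect; 0% = full enzyme reaction and -100% = no-enzyme basal signal; the screen sought inhibitors and activators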
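Recombinant human alpha-glucosidase (4 nM final) hydrolysed bovine liver glycogen (30 ug) for 40 min at 37 C in pH 5.0 citrate/phosphate with 0.01% Tween-20. Released glucose detected by glucose oxidase/Amplex Red, Ex 573/Em 610 nm. Compounds up to 77 uM; AC50 from Hill fits.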
GLA spleen mod: qHTS Assay for Inhibitors and Activators of Human alpha-Galactosidase From Spleen Homogenate | Alpha-galactosidase A (Homo sapiens), P06280 | human spleen homogenate, 4MU-alpha-Gal fluorescence, 40 min | Potency, µM (top dose mostly 80 µM), inactives show top-dose activity change, negative = inhibition, actives largely listed as inhibitors | hit rate 0.008% among 240,000 | AID 2107, 2009;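 further: potency means the concentration at half of the fitted maximal effect; 0% = enzyme with vehicle and -100% = no enzyme basal signal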
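Fluorogenic readout (Ex 365/Em 440 nm) of 4-methylumbelliferone released from 1 mM 4-MU-alpha-galactoside by spleen homogenate, 40 min at 37C, pH 5.0. Data normalized to no-enzyme and enzyme controls; Hill-equation AC50 from compound titrations.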
aGlu spleen mod: qHTS Assay for Inhibitors and Activators of Human alpha-Glucosidase From Spleen Homogenate; Lysosomal alpha-glucosidase (Homo sapiens), P10253; human spleen homogenate, 4-MU-alpha-glucoside fluorescence; Potency, µM (series often up to 79.9 µM), for inactives: top-dose activity change, negative = inhibition, hits mostly inhibitors; hit rate 0.006% among 240,000;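 further: potency means the concentration at half of the fitted maximal effect; 0% = enzyme with vehicle and -100% = no enzyme basal signal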
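Human spleen homogenate (1 ug) incubated with compounds and 1 mM 4-methylumbelliferyl-alpha-D-glucopyranoside in pH 5.0 citrate/phosphate buffer, 37 C, 40 min. Stopped at pH 10; 4-MU fluorescence (Ex 365/Em 440 nm); AC50 by Hill fit.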
GLA inh pH 4.5: qHTS Assay for Inhibitors of Human alpha-Galactosidase at pH 4.5; Alpha-galactosidase A (Homo sapiens), P06280; purified enzyme, 4-MU-alpha-Gal fluorescence, pH 4.5; activity change, negative = inhibition, % at 105 µM; 230,000 tested, under 10 active; AID 1467, 2008;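 further: 0% = full activity with enzyme and -100% = basal without enzyme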
Target sequence (P06280 whole entry, looked up): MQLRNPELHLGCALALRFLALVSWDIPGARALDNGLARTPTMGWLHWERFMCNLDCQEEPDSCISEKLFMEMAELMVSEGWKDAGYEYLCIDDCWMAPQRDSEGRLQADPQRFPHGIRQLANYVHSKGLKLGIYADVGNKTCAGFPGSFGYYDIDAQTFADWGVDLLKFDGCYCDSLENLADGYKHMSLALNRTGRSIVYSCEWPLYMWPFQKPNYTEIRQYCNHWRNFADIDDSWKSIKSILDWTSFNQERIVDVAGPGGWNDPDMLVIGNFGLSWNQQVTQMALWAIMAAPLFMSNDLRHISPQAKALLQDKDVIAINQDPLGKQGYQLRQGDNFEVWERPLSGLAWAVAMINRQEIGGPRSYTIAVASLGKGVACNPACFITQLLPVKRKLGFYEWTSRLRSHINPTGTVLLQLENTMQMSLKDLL
N370S GC: qHTS Assay for Inhibitors and Activators of N370S glucocerebrosidase as a Potential Chaperone Treatment of Gaucher Disease | AID 2101, 2009 | N370S GC spleen homogenate, 4MU-glucoside fluorescence | Lysosomal acid glucosylceramidase (Homo sapiens), P04062 | hit rate 0.092% among 330,000 | Potency, µM (titrated, usually from 59.4 µM), without a hit: at the highest dose activity change, negative = inhibition, hits mostly inhibitors;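 further: potency means the concentration at half of the fitted maximal effect; 0% = full enzyme activity and -100% = no enzyme basal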
GAA inh: qHTS Assay for Inhibitors of Human alpha-Glucosidase as a Potential Chaperone Treatment of Pompe Disease. Lysosomal alpha-glucosidase (Homo sapiens), P10253. purified human GAA, 4-MU-alpha-glucoside fluorescence. Potency, µM (highest dose often 76.9 µM), for the others: at the top dose activity change, negative = inhibition, actives largely listed as inhibitors. hit rate 0.005% among 200,000;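 further: potency means the concentration at half of the fitted maximal effect; plate controls were uninhibited enzyme wells for no effect and no-enzyme background for full effect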
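Human enzyme at 4 nM with 400 uM 4-methylumbelliferyl-alpha-D-pyranoside, citrate/phosphate buffer pH 5.0, 0.005% Tween-20, 20 min at room temperature. Compounds up to 77 uM. 4-MU fluorescence (Ex 365/Em 440) read after NaOH/glycine stop; AC50 from Hill fit.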
* hit, by the source's call. The call rests on the fitted dose curve; in most records, active means well fitted curve in the direction sought with a large enough effect; inconclusive means small, poorly fitted or top-dose-only effect, or another doubt; inactive means no such curve, though single readings can be large; an effect the other way counts as inactive or inconclusive.

How did Cc1cccn2c(NCC3CCCO3)c(C(C)C)nc12 (stereo not drawn) do in these assays?
GAA glycogen mod: inconclusive; GLA spleen mod: -11.7%; aGlu spleen mod: -5.3%; GLA inh pH 4.5: 1.7; N370S GC: 4.7%; GAA inh: 0.7%

What do the screens show for `C/C=C/C/C=C/CCC(=O)[C@H]1O[C@H]1C(N)=O`?
GLA spleen mod: -1.8%; aGlu spleen mod: -5.5%; N370S GC: inconclusive

What do the screens show for `CN1CC(C(=O)c2ccc(Cl)cc2)C(c2ccc(Cl)cc2Cl)C1` (stereo not drawn)?
GAA glycogen mod: 1.1%; N370S GC: 17.8µM*

Results for CCOc1cc(-c2nc3c(C)cccn3c2NCC2CCCO2)ccc1O (stereo not drawn) ?
GAA glycogen mod: 35.5µM*; GLA spleen mod: 9.3%; aGlu spleen mod: -1.4%; GLA inh pH 4.5: 7.2; N370S GC: 0.2%; GAA inh: -10.0%

What do the screens show for `O=c1c(O)c(-c2ccc(O)c(O)c2)oc2cc(O)cc(O)c12`?
GAA glycogen mod: inconclusive; GLA spleen mod: -19.2%; aGlu spleen mod: 0.9%; GLA inh pH 4.5: -16.4; N370S GC: inconclusive

How did O=C(N/N=C1/CN2CCC1CC2)c1cc2ccccc2cc1O do in these assays?
GAA glycogen mod: 35.5µM*; GLA spleen mod: -11.8%; aGlu spleen mod: -0.6%; GLA inh pH 4.5: 5.5; N370S GC: -21.5%; GAA inh: -0.6%

What do the screens show for `CC1CN(O)C2CCc3c(no[n+]3[O-])C12O` (stereo not drawn)?
GAA glycogen mod: 8.84µM*; GLA spleen mod: 8.3%; aGlu spleen mod: 5.7%; GLA inh pH 4.5: 2.7; N370S GC: 4.1%; GAA inh: 5.4%

Results for CN1C(=O)[C@]23CC4=CC=C[C@H](O)[C@H]4N2C(=O)[C@@]1(CO)SS3 ?
GLA spleen mod: -2.2%; aGlu spleen mod: 2.5%; N370S GC: 0.0%

What do the screens show for `Cc1cc2c(C(C)C)c(O)c(O)c(C=O)c2c(O)c1-c1c(C)cc2c(C(C)C)c(O)c(O)c(C=O)c2c1O`?
GAA glycogen mod: 8.91µM*; GLA spleen mod: 4.3%; aGlu spleen mod: -2.5%; GLA inh pH 4.5: -3.9; N370S GC: 11.3%; GAA inh: inconclusive

What do the screens show for `O=C(O)C1Sc2[nH]c(=O)sc2C2c3cc(Cl)ccc3OC(=O)C12` (stereo not drawn)?
GAA glycogen mod: 15.8µM*; GLA spleen mod: 3.1%; aGlu spleen mod: 5.3%; GLA inh pH 4.5: -3.4; N370S GC: 11.2%; GAA inh: 5.8%

What do the screens show for `O=c1cc(-c2ccc(O)c(O)c2)oc2cc(O)cc(O)c12`?
GAA glycogen mod: 25.1µM*; GLA spleen mod: inconclusive; aGlu spleen mod: -0.7%; GLA inh pH 4.5: -8.6; N370S GC: inconclusive

Results for CN1[C@@H]2CC[C@H]1CC(O[C@@H](c1ccccc1)c1ccc(Cl)cc1)C2 (stereo partly drawn) ?
GLA spleen mod: 13.9%; aGlu spleen mod: 0.2%; GLA inh pH 4.5: -25.6; N370S GC: 7.94µM*

How did CCCCCCCCCCCC[N+](C)(C)CCOc1ccccc1 do in these assays?
GLA spleen mod: 10.4%; aGlu spleen mod: 9.1%; N370S GC: 4.47µM*

How did COc1cc(/C=N/NP(=S)(c2ccccc2)c2ccccc2)ccc1O do in these assays?
GAA glycogen mod: 24.9µM*; GLA spleen mod: -7.3%; aGlu spleen mod: -2.8%; GLA inh pH 4.5: 1.4; N370S GC: inconclusive; GAA inh: -4.6%

How did C/C1=C/C(=O)O[C@@H]2C[C@@H](CC[C@H](C)/C=C\CC1)O[C@@](O)(C1CSC(=O)N1)C2 (stereo partly drawn) do in these assays?
GLA spleen mod: -7.3%; aGlu spleen mod: -4.6%; N370S GC: -2.1%

What do the screens show for `ClC1=C(Cl)C(Cl)(C2(Cl)C(Cl)=C(Cl)C(Cl)=C2Cl)C(Cl)=C1Cl`?
GLA spleen mod: -9.7%; aGlu spleen mod: -5.3%; N370S GC: -6.7%

How did COC[C@H]1OC(=O)c2coc3c2[C@@]1(C)C1=C(C3=O)[C@H]2CCC(=O)[C@@]2(C)C[C@H]1OC(C)=O do in these assays?
GLA spleen mod: 2.0%; aGlu spleen mod: -3.4%; GLA inh pH 4.5: -2.5; N370S GC: -11.6%

How did CN(C)c1ccc(N)cc1 do in these assays?
GLA spleen mod: -6.6%; aGlu spleen mod: -2.9%; N370S GC: -9.7%

Results for CN1C(=O)C(Cc2cccc3ccccc23)C(=O)N(C)C1=O ?
GAA glycogen mod: inconclusive; GLA spleen mod: 0.7%; aGlu spleen mod: -3.5%; GLA inh pH 4.5: 2.7; N370S GC: 5.0%; GAA inh: -18.0%

Results for OCCCc1ccc(O)c(O)c1 ?
GAA glycogen mod: 35.5µM*; GLA spleen mod: 9.5%; aGlu spleen mod: -1.2%; GLA inh pH 4.5: 0.1; N370S GC: 4.6%

Results for OC(c1ccc(Cl)cc1)(c1ccc(Cl)cc1)C(Cl)(Cl)Cl ?
GLA spleen mod: 12.9%; aGlu spleen mod: 4.4%; N370S GC: 11.2%

Results for Oc1ccc(/C=N/NP(=S)(c2ccccc2)c2ccccc2)cc1 ?
GAA glycogen mod: -15.5%; GLA spleen mod: 1.1%; aGlu spleen mod: -8.3%; GLA inh pH 4.5: -11.0; N370S GC: inconclusive; GAA inh: -8.7%

What do the screens show for `N#CC(C#N)=NNc1ccc(OC(F)(F)F)cc1`?
GLA spleen mod: -8.0%; aGlu spleen mod: -2.5%; GLA inh pH 4.5: -12.8; N370S GC: -6.2%

Results for CN1CC(C(=O)c2ccc(Cl)cc2)C(c2ccc(N(C)C)cc2)C1 (stereo not drawn) ?
GAA glycogen mod: -4.3%; GLA spleen mod: 3.2%; aGlu spleen mod: 2.2%; GLA inh pH 4.5: -5.6; N370S GC: 1.2%; GAA inh: inconclusive

What do the screens show for `O=C1C2CCN(CC2)[C@@H]1Cc1ccc2ccccc2c1O`?
GAA glycogen mod: 7.88µM*; GLA spleen mod: 2.7%; aGlu spleen mod: -4.1%; GLA inh pH 4.5: 5.1; N370S GC: -19.3%; GAA inh: -4.4%
